Assay outcomes deposited in PubChem BioAssay by Sanford-Burnham Center for Chemical Genomics.
GC-B act – human GC-B receptor activators, primary screen, HEK293 GC-B cells, cGMP TR-FRET, EC30 CNP; Atrial natriuretic peptide receptor 2 (Homo sapiens), P20594; 0% at EC30 CNP, 100% saturating CNP; activation, % at 10 µM; 370,000 compounds, 0.11% hits;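 active = activation at 10 µM reaching about 35% in either raw or pattern-adjusted values, limit read from the data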
PfG6PD inh – PfG6PD enzyme inhibitors, primary screen, biochemical, fluorescence intensity, uHTS; glucose-6-phosphate dehydrogenase-6-phosphogluconolactonase (Plasmodium falciparum 3D7); PfGluPho enzyme, NADPH resazurin-diaphorase fluorescence; inhibition, % at 20 µM; 350,000 compounds, 0.78% hits; AID 504690, 2011;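 active = inhibition reaching at least a set limit at 20 µM in the primary screen, cut at about 59% in these data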;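 note: 0% = DMSO wells with substrate and 100% = DMSO wells lacking glucose-6-phosphate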
A3G deaminase – APOBEC3G DNA deaminase inhibitors, primary screen, biochemical, fluorescence, single-stranded DNA substrate, uHTS; DNA dC->dU-editing enzyme APOBEC-3G (Homo sapiens), Q9HC16; recombinant A3G, ssDNA deamination FAM/TAMRA fluorescence; inhibition, % at 20 µM; 330,000 compounds, 0.28% hits; AID 493012, 2011;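 active = inhibition of at least 40% at 20 µM, with no more than 30% in the related APOBEC3A deaminase screen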;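 note: plate controls were DMSO wells with A3G for no effect and wells lacking A3G enzyme for full effect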
Target sequence (Q9HC16 whole entry, looked up): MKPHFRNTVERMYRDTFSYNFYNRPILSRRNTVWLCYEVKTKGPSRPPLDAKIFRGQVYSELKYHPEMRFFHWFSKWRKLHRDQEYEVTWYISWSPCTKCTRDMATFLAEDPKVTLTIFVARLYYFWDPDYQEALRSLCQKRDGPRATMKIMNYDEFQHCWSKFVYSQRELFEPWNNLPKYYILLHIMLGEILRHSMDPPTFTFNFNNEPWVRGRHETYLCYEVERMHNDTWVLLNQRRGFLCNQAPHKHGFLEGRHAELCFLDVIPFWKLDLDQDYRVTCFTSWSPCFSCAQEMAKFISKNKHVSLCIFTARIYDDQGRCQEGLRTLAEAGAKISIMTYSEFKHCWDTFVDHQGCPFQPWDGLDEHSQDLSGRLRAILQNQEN
A3A deaminase – APOBEC3A ssDNA deaminase inhibitors, primary screen, selectivity assay for APOBEC3G inhibitor project, biochemical, FAM/TAMRA oligo cleavage fluorescence; DNA dC->dU-editing enzyme APOBEC-3A (Homo sapiens), P31941; recombinant A3A, FAM/TAMRA ssDNA deamination fluorescence; inhibition, % at 20 µM; 330,000 compounds, 0.41% hits;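 active = at least 40% inhibition at 20 µM here, with at most 30% in a related deaminase screen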;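 note: plate controls were A3A with DMSO for no effect and wells lacking A3A enzyme for full effect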
Neddyl block – inhibitors of cullin neddylation, primary screen, biochemical, TR-FRET, uHTS, NAE and Ubc12; 360,000 compounds, 0.58% hits; inhibition, % at 25 µM; NEDD8-conjugating enzyme Ubc12 (Homo sapiens) + NEDD8-activating enzyme E1 regulatory …; in the data active = inhibition above about 36%
NPR1 activator – GC-A stimulated cGMP production enhancers – HEK293 GC-A cells, cGMP TR-FRET, EC30 ANP, primary screen; 0% at EC30 ANP, 100% saturating ANP; Atrial natriuretic peptide receptor 1 (Homo sapiens), P16066; 370,000 compounds, 0.14% hits; activation, % at 10 µM; in the data active = activation above about 40%
Neddyl conf – blockade of NEDD8 conjugation to cullin – biochemical, TR-FRET, single concentration, confirmation. shares compounds with Neddyl block. calls only at 25 µM. 1,800 compounds, 13% hits. TR-FRET cullin neddylation biochemical assay; in the data active = inhibition above about 40%;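 note: neddylation substrate is the cullin 1 ring ligase complex with SKP2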
* hit, by the source's call; i = inactive; . = no result given; + = active, no number. Most compounds without a hit are left out; they make up all but 2% or so of the library.

SMILES	GC-B act	PfG6PD inh	A3G deaminase	A3A deaminase	Neddyl block	NPR1 activator	Neddyl conf
O=C(CSc1nnc(-c2ccccc2)n1-c1ccc(Cl)cc1)Nc1ccccc1-c1ccccc1	-13	.	.	.	.	-15	.
COC(=O)c1sc(-c2ccc(C(C)(C)C)cc2)cc1NC(=O)CSCC(=O)O	-2	-31	-11	-4	40*	7	.
Cc1c(C(=O)Nc2ccc(S(N)(=O)=O)cc2)oc2ccc(Cl)cc12	-2	-10	-5	0	44*	-7	i
Cc1ccc2nc(CSc3nc(C)cc(C)c3C#N)[nH]c2c1	-2	21	-8	-3	48*	1	.
O=C(Nc1sc2c(c1C(=O)O)CCC2)c1ccco1	-7	14	-6	0	7	-3	.
O=S(=O)(Nc1ccc(-c2nc3ccccc3o2)cc1)c1ccccc1	-8	-41	-5	-2	43*	0	.
COc1cc(/C=C/C(=O)N(C)CC(=O)Nc2ccccc2SC)cc(OC)c1OC	-2	-3	0	-4	41*	-3	i
CCOC(=O)[C@]12CCCCC/C=C\1N(Cc1ccc(OC)cc1)C(=O)[C@H]2CC(=O)NCc1ccc(OC)c(OC)c1	-1	.	.	.	.	-2	.
COC(=O)c1ccc2nc(-c3ccc(C)cc3)c(Cc3ccccc3)n2c1	39*	.	.	.	.	27	.
CCN(CC)C(=O)CC[C@H]1CC[C@]2(CCCN(Cc3ccc(Br)cc3)C2)O1	-16	.	.	.	.	-6	.
COc1cccc2cc(C(=O)NCCN3CCOCC3)oc12	0	-7	-7	-2	40*	1	i
CCOC(=O)C(=CNc1ccc(NC2=NCC(C)S2)cc1)C(=O)OCC (stereo unspecified)	12	5	.	.	45*	6	i
CC(C)=CC(=O)NCC1CCN(C(=O)C(=O)c2cc3ccccc3o2)CC1	-2	.	.	.	.	1	.
COc1ccc(/C=C/c2ccccc2)cc1[C@H]1[C@H]2C=CC[C@@H](C)[C@@H]2C(=O)N1Cc1ccccc1	-1	6	-6	-3	30*	-3	i
CCCCCCCCN1CN2Cc3ccccc3C2CS1(=O)=O (stereo unspecified)	2	.	.	.	.	2	.
O=C(CSc1nnc2c(n1)[nH]c1ccccc12)Nc1ccc(N2CCOCC2)cc1	-6	56	-2	-3	-33	-2	.
COC(=O)C1=C(C)N(Cc2cccc(C(F)(F)F)c2)C(=NCc2cc(OC)c(OC)c(OC)c2)NC1c1ccccc1 (stereo unspecified)	-19	.	.	.	.	-20	.
Nc1nc2c(Br)ccc(Br)c2cc1C(=O)NCc1cccc2ccccc12	-10	.	.	.	-435	3	.
O=C(Nc1nc(-c2ccccn2)cs1)c1cc2ccccc2o1	-1	6	-1	-2	36	-6	.
Oc1cccc2ccc(/C=C/c3ccccc3Br)nc12	-5	-5	-4	0	-2	6	.
CCCN(CCC)CCNC(=O)c1cc2c(=O)n(C)c3ccccc3c2n1C	-1	4	1	10	44*	2	.
COc1cc(/C=C(\CC(=O)O)c2nc3ccccc3s2)ccc1OCC(=O)Nc1ccccc1F	-5	-6	.	.	36*	2	i
CC(=O)c1ccc(-c2cccc(-c3nc4ccccn4c3NC3CCCCC3)c2)cc1	22	22	6	1	26*	20	i
COc1ccc(CC(=O)N/N=C\c2cc(Br)c(O)c(Br)c2)cc1	0	-17	-10	-5	45*	-5	+
